# According to PubChem BioAssay AID504710 (Sanford-Burnham Center for Chemical Genomics, 2011):
# Active and inactive are the calls of the source.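 How the source made its calls: active means inhibition reaching about 16% in any single replicate (limit read from the data); inactive means the rest.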
# Target: Hexokinase HKDC1 (Homo sapiens) (UniProt Q2TB90)
# Experiment: HKDC1 hexokinase inhibitors, confirmation, biochemical, single concentration (AID 504710)
# Settings: recombinant HKDC1, G6PDH/diaphorase/resazurin fluorescence; at 20 µM; active compounds read high
# Hexokinase HKDC1 (Homo sapiens), sequence (Q2TB90 whole entry, looked up): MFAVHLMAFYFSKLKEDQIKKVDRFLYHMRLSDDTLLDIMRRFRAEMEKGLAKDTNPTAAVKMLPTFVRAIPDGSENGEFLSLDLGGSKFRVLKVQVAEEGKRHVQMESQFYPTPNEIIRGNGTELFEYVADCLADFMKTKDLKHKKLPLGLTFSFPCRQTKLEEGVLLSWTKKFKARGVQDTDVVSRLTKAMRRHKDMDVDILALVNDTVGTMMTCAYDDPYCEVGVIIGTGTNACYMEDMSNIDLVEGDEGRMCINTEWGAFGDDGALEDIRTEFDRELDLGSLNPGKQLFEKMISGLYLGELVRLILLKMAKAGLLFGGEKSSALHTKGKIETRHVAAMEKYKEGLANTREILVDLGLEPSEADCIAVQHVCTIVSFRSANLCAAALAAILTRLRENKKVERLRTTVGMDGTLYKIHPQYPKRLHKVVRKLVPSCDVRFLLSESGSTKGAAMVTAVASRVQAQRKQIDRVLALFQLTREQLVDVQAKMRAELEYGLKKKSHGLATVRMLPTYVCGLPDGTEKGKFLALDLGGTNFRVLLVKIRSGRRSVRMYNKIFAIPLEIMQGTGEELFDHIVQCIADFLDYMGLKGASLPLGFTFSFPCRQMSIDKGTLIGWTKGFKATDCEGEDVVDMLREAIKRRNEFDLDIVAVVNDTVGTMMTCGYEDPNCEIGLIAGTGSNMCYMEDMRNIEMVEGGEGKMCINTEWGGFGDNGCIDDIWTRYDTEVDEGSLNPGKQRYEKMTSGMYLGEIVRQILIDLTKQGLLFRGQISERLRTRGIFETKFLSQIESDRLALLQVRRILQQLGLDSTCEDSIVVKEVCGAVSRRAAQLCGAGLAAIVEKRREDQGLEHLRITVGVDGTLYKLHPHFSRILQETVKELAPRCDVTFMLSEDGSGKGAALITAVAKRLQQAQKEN
row,Compound,inhibition
1,O=C1NC(=S)N/C1=C/c1cc2c(cc1[N+](=O)[O-])OCO2,-36.6% (inactive)
2,S=C1Cc2ccccc2N1,-192% (inactive)
3,O=C(NC1=C(NC2CCS(=O)(=O)C2)C(=O)c2ccccc2C1=O)c1ccccc1 (centres undefined),68.9% (active)
4,O=C1C(=O)c2c(C(=O)c3ccccc3)coc2-c2ccccc21,53.2% (active)
5,COc1ccc2cc(CCNC(=O)c3ccc(S(=O)(=O)N4CCCC4)cc3)c(=O)[nH]c2c1,59.8% (active)
6,Nc1nc(-c2cccc(Br)c2)cs1,-40.6% (inactive)
7,COC1=C(OC)C(=O)C(Sc2ccc3ccccc3c2)=CC1=O,71.3% (active)
8,CC12CCC(C(=O)N/N=C/c3ccc(O)cc3O)(OC1=O)C2(C)C (centres undefined),-34.9% (inactive)
9,COC(=O)c1ccc(CCc2cc(O)c(Br)cc2O)cc1,54.2% (active)
10,COc1cc(N=c2ssnc2Cl)cc(OC)c1OC,-45.9% (inactive)
11,CCCC(=O)NC1=C(Cl)C(=O)c2ccccc2C1=O,81.4% (active)
12,COc1ccc(S(=O)(=O)Nc2ccc(O)c3ccccc23)cc1,51.2% (active)
13,N#Cc1ccc(CSc2nnc(NC(=O)c3ccc4ncsc4c3)s2)cc1,40.7% (active)
14,Cc1ccc(SC2=C(Sc3ccc(C)cc3)C(=O)c3ccccc3C2=O)cc1,69% (active)
15,O=S(=O)(O)c1ccc(O)c2cc(Nc3ccccc3)ccc12,44.1% (active)
16,CCN(CC)CCNc1cc(C)nc2c1C(=O)C(=O)C=C2N1CCCCC1,57.9% (active)
17,CC(=NNC(=S)N1CC2CCC(CC2)C1)c1ccncn1,-61.4% (inactive)
18,O=c1c2ccccc2nc(/C=C/c2cccnc2)n1Cc1ccccc1,60.7% (active)
19,Nn1cnnc1N/N=C/c1cc(Br)cc(Br)c1O,-31.9% (inactive)
20,O=C1C=C(N2CCOCC2)c2ccccc2C1=O,79.4% (active)
21,O=C(O)c1cc(O)c2c(c1)[C@@H]([C@H]1c3cc(C(=O)O)cc(O)c3C(=O)c3c(O[C@@H]4O[C@H](CO)[C@@H](O)[C@H](O)[C@H]4O)cccc31)c1cccc(OC3O[C@H](CO)[C@@H](O)[C@H](O)[C@H]3O)c1C2=O (some centres undefined),50.9% (active)
22,CC(=O)Nc1ccc(C2=NNC(=Nc3ccc(S(=O)(=O)N4CCOCC4)cc3)SC2)cc1,-234% (inactive)
23,COc1ccc(NC(=O)Cc2c[nH]c3ccccc23)cc1S(=O)(=O)N1CCCCC1,-35.1% (inactive)
24,Cc1ccc(SC2=C(N(C)C)C(=O)c3ccccc3C2=O)cc1,59.9% (active)
